The sample as a whole holds a higher share of hits than the screen did.
miR122 inh: raises miR-122 sensor activity in Huh7 cells. Huh7 psiCHECK-miR122 Renilla luciferase sensor, 48 h. 0.14% of 340,000 active. AID 623901. activation, % at 12.5 µM;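 active means mean activation of 30% or more, with every replicate also reaching 30%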;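 further: higher luciferase signal means stronger suppression of miR-122 activity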
Large screens that a line does not name were inactive.

CC(C)CC#Cc1cnc2c(c1)C(=O)N([C@H](C)CO)C[C@H](C)[C@@H](CN(C)S(=O)(=O)c1ccccc1)O2	none
C[C@H](CO)N1C[C@H](C)[C@@H](CN(C)C(=O)c2ccccc2)Oc2cc(-c3cccc(C#N)c3)ccc2S1(=O)=O	none
C[C@@H]1CN([C@H](C)CO)C(=O)c2cc(-c3cccnc3)cnc2O[C@@H]1CN(C)C(=O)Nc1ccc(F)cc1	none
CCCC(O)C#Cc1cnc2c(c1)C(=O)N([C@H](C)CO)C[C@H](C)[C@H](CN(C)S(=O)(=O)c1ccccc1)O2 (stereo partly drawn)	none
C[C@H]1CN([C@@H](C)CO)C(=O)c2cc(-c3cccnc3)cnc2O[C@H]1CN(C)C(=O)Nc1ccc(F)cc1	none
C[C@H]1CN([C@@H](C)CO)S(=O)(=O)c2ccc(-c3ccncc3)cc2O[C@@H]1CN(C)C(=O)C1CC1	none
C[C@H]1CN([C@@H](C)CO)C(=O)c2cc(C#Cc3cccc(F)c3)cnc2O[C@@H]1CN(C)CC1CCOCC1	none
COc1cccc(-c2ccc3c(c2)O[C@H](CN(C)C(=O)C2CCOCC2)[C@H](C)CN([C@@H](C)CO)S3(=O)=O)c1	miR122 inh 39
CC(C)Cc1nc2sc3c(=O)[nH]cnc3c2c2c1CCC2	none
C[C@H](CO)N1C[C@H](C)[C@H](CN(C)Cc2ccc(Cl)c(Cl)c2)Oc2c(NC(=O)Nc3ccc4c(c3)OCO4)cccc2C1=O	none
COCC#Cc1ccc2c(c1)O[C@@H](CN(C)C(=O)C1CCOCC1)[C@H](C)CN([C@H](C)CO)S2(=O)=O	none
COc1cccc(-c2ccc3c(c2)O[C@@H](CN(C)C(=O)C2CCCCC2)[C@@H](C)CN([C@H](C)CO)S3(=O)=O)c1	none
Cc1ccccc1-c1ccc2c(c1)O[C@H](CN(C)C(=O)Nc1ccccc1)[C@H](C)CN([C@@H](C)CO)S2(=O)=O	none
CC(C)C(=O)Nc1ccc2c(c1)C(=O)N(C)[C@H]1CC[C@H](CC(=O)NCCc3ccccc3)O[C@H]1CO2	miR122 inh 53.3
COc1ccccc1C#Cc1ccc2c(c1)O[C@H](CN(C)Cc1cccnc1)[C@H](C)CN([C@@H](C)CO)S2(=O)=O	miR122 inh 39.3
COc1ccc(C(=O)Nc2ccc3c(c2)OC[C@H](C)N(C)C[C@H](C)[C@H](OC)CN(C)C3=O)cc1	none
CCOc1ccc(NS(=O)(=O)c2cc(NC(=O)C3CC3)ccc2C)cc1Br	none
C/C=C/c1ccc2c(c1)O[C@H](CN(C)C(=O)CC1CC1)[C@H](C)CN([C@@H](C)CO)S2(=O)=O	none
COc1ccc(NS(=O)(=O)c2cccc(NC(=O)COc3ccccc3[N+](=O)[O-])c2)cc1	none
C[C@@H]1CN([C@H](C)CO)C(=O)c2cc(C#CCC3CCCC3)cnc2O[C@@H]1CN(C)Cc1ccccn1	none
CCCNC(=O)NC[C@@H]1[C@@H](c2ccc(C3=CCCC3)cc2)[C@@H](CO)N1C(=O)CC	none
CC(C)NC(=O)N(C)C[C@@H]1Oc2ncc(C3=CCCCC3)cc2C(=O)N([C@@H](C)CO)C[C@H]1C	none
CN(C)CCNc1ncnc2c1sc1nc(N3CCOCC3)c3c(c12)CC(C)(C)SC3	miR122 inh 56
CCCNC(=O)NC[C@H]1[C@@H](c2ccc(C3=CCCC3)cc2)[C@@H](CO)N1C(C)=O	none
CCCC#Cc1ccc2c(c1)O[C@@H](CN(C)S(C)(=O)=O)[C@H](C)CN([C@@H](C)CO)S2(=O)=O	none
C[C@H]1CN([C@@H](C)CO)C(=O)c2cc(C#CCc3ccccc3)cnc2O[C@@H]1CN(C)C(=O)C1CCCCC1	none
CCCNC(=O)N(C)C[C@H]1Oc2cc(C#Cc3ccccn3)ccc2S(=O)(=O)N([C@H](C)CO)C[C@H]1C	none
Cc1ccc(-c2cnc3c(c2)C(=O)N([C@H](C)CO)C[C@@H](C)[C@H](CN(C)C(=O)Cc2cccnc2)O3)cc1	none
COc1ccccc1C#Cc1ccc2c(c1)O[C@H](CN(C)Cc1cncnc1)[C@@H](C)CN([C@@H](C)CO)S2(=O)=O	none
COC(=O)C[C@H]1CC[C@H]2[C@H](COc3ccc(NC(=O)NC(C)C)cc3C(=O)N2C)O1	miR122 inh 50
C[C@@H]1CN([C@@H](C)CO)C(=O)c2cc(-c3ccncc3)cnc2O[C@@H]1CN(C)C(=O)Cc1ccccn1	none
COc1ccccc1C#Cc1ccc2c(c1)O[C@H](CN(C)Cc1cncnc1)[C@H](C)CN([C@@H](C)CO)S2(=O)=O	none
C[C@H]1CN([C@@H](C)CO)S(=O)(=O)c2ccc(-c3cccnc3)cc2O[C@@H]1CN(C)Cc1ccccn1	none
O=C(Nc1ccc(Br)c(Cl)c1)c1ccco1	none
C[C@@H]1CN([C@H](C)CO)S(=O)(=O)c2ccc(-c3cccc(C#N)c3)cc2O[C@H]1CN(C)Cc1ccccn1	none
COCC(=O)Nc1ccc2c(c1)OC[C@@H](C)NC[C@H](C)[C@H](OC)CN(C)C2=O	none
C[C@@H]1CN([C@@H](C)CO)S(=O)(=O)c2ccc(-c3ccccc3)cc2O[C@@H]1CN(C)Cc1cncnc1	none
C[C@H](O)C#Cc1ccc2c(c1)O[C@H](CN(C)C(=O)Cc1ccccn1)[C@H](C)CN([C@H](C)CO)S2(=O)=O	none
COCC(=O)N(C)C[C@@H]1Oc2cc(-c3ccccc3)ccc2S(=O)(=O)N([C@@H](C)CO)C[C@@H]1C	none
Cc1ccc(S(=O)(=O)N(C)C[C@@H]2Oc3ncc(C#Cc4cccc(F)c4)cc3C(=O)N([C@H](C)CO)C[C@@H]2C)cc1	none
COCC(=O)N1[C@H](CO)[C@H](c2ccccc2)[C@@H]1CNC(=O)c1ccccn1	none
COC(=O)C[C@H]1CC[C@H]2[C@H](COc3ccc(NC(=O)Nc4ccccc4C)cc3C(=O)N2C)O1	none
C[C@@H]1CN([C@H](C)CO)S(=O)(=O)c2ccc(-c3ccc(C(=O)N(C)C)cc3)cc2O[C@@H]1CN(C)C(=O)C1CCC1	miR122 inh 43
CC(=O)N(C)C[C@H]1Oc2cc(C#C[C@@H](C)O)ccc2S(=O)(=O)N([C@H](C)CO)C[C@@H]1C	none
COc1ccc(S(=O)(=O)N(C)C[C@H]2Oc3ccc(NC(=O)Nc4ccc(C(F)(F)F)cc4)cc3C(=O)N([C@@H](C)CO)C[C@H]2C)cc1	none
COc1ccc(CN(C)C[C@@H]2OCCCC[C@@H](C)Oc3ccc(NC(=O)c4ccccc4)cc3C(=O)N([C@H](C)CO)C[C@@H]2C)cc1	none
COc1ccc(NC(=O)N(C)C[C@@H]2Oc3ncc(-c4cc5ccccc5o4)cc3C(=O)N([C@H](C)CO)C[C@@H]2C)cc1	none
CCCCC(=O)NC(c1ccccc1OC)c1ccc2cccnc2c1O (stereo not drawn)	miR122 inh 46
COc1cccc(S(=O)(=O)N(C)C[C@@H]2Oc3ncc(-c4ccc(F)cc4)cc3C(=O)N([C@H](C)CO)C[C@@H]2C)c1	none
COc1cccc(CN(C(=O)Cc2c[nH]c3ccccc23)C(C(=O)NC2CCCCC2)c2cccs2)c1 (stereo not drawn)	none
C[C@H](CO)N1C[C@H](C)[C@@H](CN(C)C(=O)Cc2ccccn2)Oc2ncc(/C=C/c3ccccc3)cc2C1=O	none
C[C@@H]1CN([C@H](C)CO)S(=O)(=O)c2ccc(/C=C/c3ccccc3)cc2O[C@H]1CN(C)C(=O)c1ccccc1	none
CCOc1ccc(CCNC(=O)C2CCN(S(=O)(=O)N3CCC(C)CC3)CC2)cc1OCC	miR122 inh 33
CCOc1ccc(S(=O)(=O)N2CCC(C(N)=O)CC2)c2ccccc12	none
COc1cccc(-c2cnc3c(c2)C(=O)N([C@H](C)CO)C[C@H](C)[C@@H](CN(C)Cc2ccccc2)O3)c1	none
C[C@H](CO)N1C[C@H](C)[C@H](CN(C)C(=O)Nc2ccccc2)Oc2cc(C#Cc3ccccc3)ccc2S1(=O)=O	none

High-throughput results: PubChem BioAssay, Broad Institute
